# This excerpt belongs to a sample that is enriched for the strongest signals.
# B1: Dectin-1 (Mus musculus), Q6QLQ4 (protein)
# chain: GHNSGRNPEEKDNFLSRNKENHKPTESSLDEKVAPSKASQTTGGFSQPCLPNWIMHGKSCYLFSFSGNSWYGSKRHCSQLGAHLLKIDNSKEFEFIESQTSSHRINAFWIGLSRNQSEGPWFWEDGSAFFPNSFQVRNTAPQESLLHNCVWIHGSEVYNQICNTSSYSICEKEL
# What was measured:
# Assay in all cases: glycan array binding signal (z-score within array); higher = stronger binding
# Conditions in all cases: glycan notation: IUPAC condensed, linker removed
# [1] = target: 3dGal(b1-3)[Fuc(a1-4)]Glc
# How it was run: (§1)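 Arrays were curated from the Consortium for Functional Glycomics database, 3228 in total, and kept only where the protein sequence was available. Binding is expressed as a within-array Z-score. This score was averaged across arrays of the same protein sequence at different concentrations or buffers and across linkers, and negative values can be read as non-binding.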
# [2] = target: Ara(a1-5)Ara(a1-5)Ara(a1-5)Ara(a1-5)Ara(a1-5)Ara(a1-5)Ara
# How it was run: as §1
# Fuc(a1-6)GlcNAc = target: Fuc(a1-6)GlcNAc
# How it was run: as §1
# [3] = target: Gal(b1-3)GalNAc(b1-4)[Neu5Ac(a2-3)]Gal(b1-4)Glc
# How it was run: as §1
# Gal(b1-3)GlcNAc = target: Gal(b1-3)GlcNAc
# How it was run: as §1
# [4] = target: Gal(b1-3)GlcNAc(b1-3)[Fuc(a1-3)[Gal(b1-4)]GlcNAc(b1-6)]Gal(b1-4)]GlcNAc(b1-6)[Gal(b1-4)]GlcNAc(b1-3)]Gal(b1-4)Glc
# How it was run: as §1
# Gal3S(b1-4)GlcNAc = target: Gal3S(b1-4)GlcNAc
# How it was run: as §1
# Glc(a1-2)Glc(a1-2)Glc = target: Glc(a1-2)Glc(a1-2)Glc
# How it was run: as §1
# Glc(a1-4)Glc(a1-6)Glc = target: Glc(a1-4)Glc(a1-6)Glc
# How it was run: as §1
# Glc(a1-6)Glc(a1-6)Glc = target: Glc(a1-6)Glc(a1-6)Glc
# How it was run: as §1
# [5] = target: Glc(b1-3)Glc(b1-3)Glc(b1-3)Glc(b1-3)Glc(b1-3)Glc(b1-3)Glc(b1-3)Glc(b1-3)Glc(b1-3)Glc(b1-3)Glc
# How it was run: as §1
# [6] = target: Glc(b1-3)Glc(b1-3)Glc(b1-3)Glc(b1-3)Glc(b1-3)Glc(b1-3)Glc(b1-3)Glc(b1-3)Glc(b1-3)Glc(b1-3)Glc(b1-3)Glc
# How it was run: as §1
# [7] = target: Glc(b1-3)Glc(b1-3)Glc(b1-3)Glc(b1-3)Glc(b1-3)Glc(b1-3)Glc(b1-3)Glc(b1-3)Glc(b1-3)Glc(b1-3)Glc(b1-3)Glc(b1-3)Glc
# How it was run: as §1
# Glc(b1-3)Glc(b1-4)Glc = target: Glc(b1-3)Glc(b1-4)Glc
# How it was run: as §1
# [8] = target: Glc(b1-3)Glc(b1-4)Glc(b1-4)Glc
# How it was run: as §1
# [9] = target: Glc(b1-4)Glc(b1-4)Glc(b1-4)Glc(b1-4)Glc(b1-4)Glc(b1-4)Glc(b1-4)Glc(b1-4)Glc(b1-4)Glc(b1-4)Glc
# How it was run: as §1
# GlcA(b1-3)Gal = target: GlcA(b1-3)Gal
# How it was run: as §1
# [10] = target: GlcA3S(b1-3)Gal(b1-4)GlcNAc(b1-3)Gal(b1-4)Glc
# How it was run: as §1
# GlcNAc(b1-3)Gal(b1-4)Glc = target: GlcNAc(b1-3)Gal(b1-4)Glc
# How it was run: as §1
# [11] = target: Man(a1-2)Man(a1-2)Man(a1-3)[Man(a1-2)Man(a1-6)[Man(a1-3)]Man(a1-6)]Man(b1-4)GlcNAc(b1-4)GlcNAc
# How it was run: as §1
# [12] = target: Man(b1-4)Man(b1-4)Man(b1-4)Man(b1-4)Man
# How it was run: as §1
# [13] = target: Neu(a2-3)Gal(b1-4)[Fuc(a1-3)]GlcNAc(b1-3)Gal(b1-4)Glc
# How it was run: as §1
# [14] = target: Neu5Ac(a2-3)Gal(b1-3)GalNAc(b1-4)[Neu5Ac(a2-3)]Gal(b1-4)Glc
# How it was run: as §1
# [15] = target: Neu5Ac(a2-3)Gal(b1-3)GlcNAc(b1-3)Gal(b1-4)Glc
# How it was run: as §1
# [16] = target: Neu5Ac(a2-3)Gal(b1-3)[Neu5Ac(a2-6)]GalNAc
# How it was run: as §1
# [17] = target: Neu5Ac(a2-3)Gal(b1-4)GlcNAc6S(b1-3)Gal6S(b1-3)GlcNAc6S
# How it was run: as §1
# [18] = target: Neu5Ac(a2-3)Gal(b1-4)[Fuc(a1-3)]GlcNAc(b1-3)Gal
# How it was run: as §1
# [19] = target: Neu5Ac(a2-6)Gal(b1-4)GlcNAc(b1-2)Man(a1-3)[Neu5Ac(a2-6)Gal(b1-4)GlcNAc(b1-2)Man(a1-6)]Man(b1-4)GlcNAc(b1-4)GlcNAc
# How it was run: as §1
# [20] = target: Neu5Ac(a2-6)Gal(b1-4)GlcNAc(b1-3)[Neu5Ac(a2-6)Gal(b1-4)GlcNAc(b1-6)]Gal(b1-4)Glc
# How it was run: as §1
binder,measurement,setting,value
B1,glycan array binding signal (z-score),[1],0.092
same,glycan array binding signal (z-score),[2],-0.064
same,glycan array binding signal (z-score),Fuc(a1-6)GlcNAc,-0.091
same,glycan array binding signal (z-score),[3],-0.091
same,glycan array binding signal (z-score),Gal(b1-3)GlcNAc,-0.088
same,glycan array binding signal (z-score),[4],0.102
same,glycan array binding signal (z-score),Gal3S(b1-4)GlcNAc,-0.071
same,glycan array binding signal (z-score),Glc(a1-2)Glc(a1-2)Glc,-0.135
same,glycan array binding signal (z-score),Glc(a1-4)Glc(a1-6)Glc,0.413
same,glycan array binding signal (z-score),Glc(a1-6)Glc(a1-6)Glc,-0.113
same,glycan array binding signal (z-score),[5],1.33
same,glycan array binding signal (z-score),[6],5.34
same,glycan array binding signal (z-score),[7],13.4
same,glycan array binding signal (z-score),Glc(b1-3)Glc(b1-4)Glc,-0.135
same,glycan array binding signal (z-score),[8],-0.135
same,glycan array binding signal (z-score),[9],0.216
same,glycan array binding signal (z-score),GlcA(b1-3)Gal,-0.06
same,glycan array binding signal (z-score),[10],-0.078
same,glycan array binding signal (z-score),GlcNAc(b1-3)Gal(b1-4)Glc,-0.029
same,glycan array binding signal (z-score),[11],-0.004
same,glycan array binding signal (z-score),[12],-0.113
same,glycan array binding signal (z-score),[13],-0.091
same,glycan array binding signal (z-score),[14],-0.039
same,glycan array binding signal (z-score),[15],-0.091
same,glycan array binding signal (z-score),[16],-0.069
same,glycan array binding signal (z-score),[17],-0.054
same,glycan array binding signal (z-score),[18],-0.091
same,glycan array binding signal (z-score),[19],-0.091
same,glycan array binding signal (z-score),[20],-0.091
